We go through 2 sequences from PMC7862700, “An all-to-all approach to the identification of sequence-specific readers for epigenetic DNA modifications on cytosine”.

Holding throughout (assay): DAPPL (digital affinity profiling via proximity ligation, sequencing); 10 mM Tris-HCl pH 7.5, 50 mM NaCl, 1 mM DTT, 4% glycerol, room temperature, 30 min; GST-TFs on glutathione beads, 16-mer random dsDNA library, 0.1% formaldehyde crosslink after washing; high values mean tight binding
In one assay the target is T1, FLI1 (Homo sapiens, UniProt Q01543 1-452).
T1 sequence: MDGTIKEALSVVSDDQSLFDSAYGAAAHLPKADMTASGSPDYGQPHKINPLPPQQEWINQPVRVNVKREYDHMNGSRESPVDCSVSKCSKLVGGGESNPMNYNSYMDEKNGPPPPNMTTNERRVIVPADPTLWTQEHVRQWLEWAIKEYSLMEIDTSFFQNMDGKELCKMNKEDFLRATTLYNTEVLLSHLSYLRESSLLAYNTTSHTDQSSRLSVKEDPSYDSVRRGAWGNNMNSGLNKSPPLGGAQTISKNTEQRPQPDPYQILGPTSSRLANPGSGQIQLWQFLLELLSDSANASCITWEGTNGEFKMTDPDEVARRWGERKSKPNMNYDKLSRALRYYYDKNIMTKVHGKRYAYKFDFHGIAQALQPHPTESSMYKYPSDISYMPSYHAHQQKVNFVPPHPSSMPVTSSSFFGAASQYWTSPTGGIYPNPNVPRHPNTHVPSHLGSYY
To be noted: protein: recombinant; tags: N-terminal GST; dsDNA, one strand shown. The method, boiled down:
(§1)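 Binding signal is given per hexamer as its read frequency for a factor divided by its frequency in the tag-only sample. GST-fused human transcription factors were expressed in yeast, captured on glutathione beads, barcoded with DNA and pooled with that sample, then incubated with 200 nmole of a 16-mer random double-stranded DNA library in Tris/NaCl/DTT/glycerol buffer for 30 min at room temperature. The pools were then washed, crosslinked, proximity-ligated, amplified by PCR and sequenced on an Illumina NextSeq500.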

In a further assay the target is T2, ELK1 (Homo sapiens, UniProt P19419 1-428).
T2 sequence: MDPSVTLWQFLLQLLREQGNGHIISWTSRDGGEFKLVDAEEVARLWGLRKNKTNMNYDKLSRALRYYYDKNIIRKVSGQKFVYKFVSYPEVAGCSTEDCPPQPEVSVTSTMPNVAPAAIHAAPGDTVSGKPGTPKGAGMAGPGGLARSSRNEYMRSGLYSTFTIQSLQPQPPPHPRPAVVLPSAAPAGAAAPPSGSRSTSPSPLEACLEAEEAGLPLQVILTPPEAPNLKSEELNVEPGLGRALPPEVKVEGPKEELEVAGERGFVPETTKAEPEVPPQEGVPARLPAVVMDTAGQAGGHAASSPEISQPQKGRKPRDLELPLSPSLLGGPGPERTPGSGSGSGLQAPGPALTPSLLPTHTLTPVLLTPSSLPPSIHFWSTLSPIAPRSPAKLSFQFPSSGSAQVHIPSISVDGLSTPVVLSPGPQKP
To be noted: protein: recombinant; tags: N-terminal GST; dsDNA, one strand shown. The method, boiled down:
as §1

The target in a further assay is T3, GABPA (Homo sapiens, UniProt Q06546 1-454).
T3 sequence: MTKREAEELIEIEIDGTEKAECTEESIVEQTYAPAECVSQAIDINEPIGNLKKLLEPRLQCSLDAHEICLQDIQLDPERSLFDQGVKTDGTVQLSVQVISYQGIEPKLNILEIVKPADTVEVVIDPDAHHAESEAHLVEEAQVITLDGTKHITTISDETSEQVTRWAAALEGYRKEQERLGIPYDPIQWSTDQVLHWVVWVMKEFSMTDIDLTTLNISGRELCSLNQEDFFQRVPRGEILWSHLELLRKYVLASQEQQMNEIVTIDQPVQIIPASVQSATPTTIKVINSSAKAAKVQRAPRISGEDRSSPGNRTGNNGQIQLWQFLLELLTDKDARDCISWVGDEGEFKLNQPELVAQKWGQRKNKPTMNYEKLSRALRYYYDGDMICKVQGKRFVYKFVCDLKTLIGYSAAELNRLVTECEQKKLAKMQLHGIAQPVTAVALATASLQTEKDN
To be noted: protein: recombinant; tags: N-terminal GST; dsDNA, one strand shown. In outline: as §1

A further assay has as its target T4, ERG (Homo sapiens, UniProt P11308 1-479).
T4 sequence: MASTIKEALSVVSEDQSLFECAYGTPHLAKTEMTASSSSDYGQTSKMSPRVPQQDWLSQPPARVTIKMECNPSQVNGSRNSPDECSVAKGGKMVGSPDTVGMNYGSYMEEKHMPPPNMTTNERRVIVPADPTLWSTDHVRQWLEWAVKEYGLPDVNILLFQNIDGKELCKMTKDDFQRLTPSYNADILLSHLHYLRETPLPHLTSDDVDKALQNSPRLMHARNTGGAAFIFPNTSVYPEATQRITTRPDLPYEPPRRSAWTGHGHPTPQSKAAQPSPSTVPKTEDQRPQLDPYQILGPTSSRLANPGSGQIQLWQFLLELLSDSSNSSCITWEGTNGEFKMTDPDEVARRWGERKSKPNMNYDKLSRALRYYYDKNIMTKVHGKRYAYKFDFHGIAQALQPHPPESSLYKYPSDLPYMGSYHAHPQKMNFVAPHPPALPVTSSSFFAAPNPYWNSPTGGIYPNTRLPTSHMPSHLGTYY
To be noted: protein: recombinant; tags: N-terminal GST; dsDNA, one strand shown. In outline: as §1

For a further assay, the target named is ELF1 (Homo sapiens, UniProt P32519 1-619). The following applies: protein: recombinant; tags: N-terminal GST; dsDNA, one strand shown. In outline: as §1
The target of another assay is T5, EHF (Homo sapiens, UniProt Q9NZC4 1-300).
T5 sequence: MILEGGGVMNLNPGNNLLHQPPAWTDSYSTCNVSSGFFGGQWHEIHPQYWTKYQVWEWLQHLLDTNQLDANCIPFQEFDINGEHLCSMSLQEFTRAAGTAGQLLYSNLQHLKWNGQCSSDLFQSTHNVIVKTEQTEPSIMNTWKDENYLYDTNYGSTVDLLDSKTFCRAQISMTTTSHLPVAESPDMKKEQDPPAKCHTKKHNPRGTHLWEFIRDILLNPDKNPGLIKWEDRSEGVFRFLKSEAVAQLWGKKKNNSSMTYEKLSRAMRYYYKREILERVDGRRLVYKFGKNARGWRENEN
The following applies: protein: recombinant; tags: N-terminal GST; dsDNA, one strand shown. In outline: as §1

In the next assay the target is T6, ELK3 (Homo sapiens, UniProt P41970 1-407).
T6 sequence: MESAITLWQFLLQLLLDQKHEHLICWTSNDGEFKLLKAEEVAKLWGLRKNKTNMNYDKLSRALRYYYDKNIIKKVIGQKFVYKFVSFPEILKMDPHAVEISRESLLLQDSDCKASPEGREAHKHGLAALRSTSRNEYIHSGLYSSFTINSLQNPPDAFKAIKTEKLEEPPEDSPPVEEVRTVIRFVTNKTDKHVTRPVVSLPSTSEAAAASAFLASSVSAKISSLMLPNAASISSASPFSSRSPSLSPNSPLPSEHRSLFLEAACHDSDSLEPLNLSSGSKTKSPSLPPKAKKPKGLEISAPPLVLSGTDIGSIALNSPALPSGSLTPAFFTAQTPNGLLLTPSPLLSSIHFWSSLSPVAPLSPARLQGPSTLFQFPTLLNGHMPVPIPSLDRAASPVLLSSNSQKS
The following applies: protein: recombinant; tags: N-terminal GST; dsDNA, one strand shown. In outline:
as §1

Another assay has as its target T7, FEV (Homo sapiens, UniProt Q99581 1-238).
T7 sequence: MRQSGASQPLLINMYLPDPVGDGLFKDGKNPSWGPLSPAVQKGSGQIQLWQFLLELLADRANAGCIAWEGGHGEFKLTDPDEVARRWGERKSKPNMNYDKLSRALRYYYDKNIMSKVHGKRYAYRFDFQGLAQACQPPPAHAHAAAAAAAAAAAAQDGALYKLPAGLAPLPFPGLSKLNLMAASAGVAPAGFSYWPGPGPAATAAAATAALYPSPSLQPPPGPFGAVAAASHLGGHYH
To be noted: protein: recombinant; tags: N-terminal GST; dsDNA, one strand shown. In outline:
as §1

For another assay, the target named is ETV5 (Homo sapiens, UniProt P41161 1-510). To be noted: protein: recombinant; tags: N-terminal GST; dsDNA, one strand shown. The method, boiled down:
as §1

In another assay the target is HSF1 (Homo sapiens, UniProt Q00613 1-529). The following applies: protein: recombinant; tags: N-terminal GST; chain copies: 3; dsDNA, one strand shown. The method, boiled down: as §1
The target of the next assay is ELF4 (Homo sapiens, UniProt Q99607 1-663). To be noted: protein: recombinant; tags: N-terminal GST; dsDNA, one strand shown. The method, boiled down: as §1
In a further assay the target is T8, ELK4 (Homo sapiens, UniProt P28324-2 1-405).
T8 sequence: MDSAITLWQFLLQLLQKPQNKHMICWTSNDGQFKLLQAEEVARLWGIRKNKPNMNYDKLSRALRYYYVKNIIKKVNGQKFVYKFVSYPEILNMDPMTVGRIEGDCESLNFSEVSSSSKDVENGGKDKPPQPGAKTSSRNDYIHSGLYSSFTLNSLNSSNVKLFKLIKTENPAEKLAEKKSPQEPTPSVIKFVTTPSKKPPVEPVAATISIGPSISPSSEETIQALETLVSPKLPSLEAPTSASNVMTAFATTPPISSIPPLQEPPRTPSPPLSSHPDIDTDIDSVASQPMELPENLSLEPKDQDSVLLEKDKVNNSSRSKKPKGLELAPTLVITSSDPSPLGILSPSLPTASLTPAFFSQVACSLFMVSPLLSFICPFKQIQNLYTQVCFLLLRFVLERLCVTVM
The following applies: protein: recombinant; tags: N-terminal GST; dsDNA, one strand shown. The method, boiled down:
as §1

Another assay deals with CRX (Homo sapiens, UniProt O43186 1-299). The following applies: protein: recombinant; tags: N-terminal GST; dsDNA, one strand shown. In outline: as §1
The target of another assay is ETV1 (Homo sapiens, UniProt P50549 1-477). To be noted: protein: recombinant; tags: N-terminal GST; dsDNA, one strand shown. The method, boiled down: as §1
Another assay has as its target SPI1 (Homo sapiens, UniProt P17947 1-270). The following applies: protein: recombinant; tags: N-terminal GST; dsDNA, one strand shown. The method, boiled down:
as §1

The target in the next assay is SPIB (Homo sapiens, UniProt Q01892 1-262). To be noted: protein: recombinant; tags: N-terminal GST; dsDNA, one strand shown. The method, boiled down:
as §1

For a further assay, the target named is T9, ETV2 (Homo sapiens, UniProt O00321 1-342).
T9 sequence: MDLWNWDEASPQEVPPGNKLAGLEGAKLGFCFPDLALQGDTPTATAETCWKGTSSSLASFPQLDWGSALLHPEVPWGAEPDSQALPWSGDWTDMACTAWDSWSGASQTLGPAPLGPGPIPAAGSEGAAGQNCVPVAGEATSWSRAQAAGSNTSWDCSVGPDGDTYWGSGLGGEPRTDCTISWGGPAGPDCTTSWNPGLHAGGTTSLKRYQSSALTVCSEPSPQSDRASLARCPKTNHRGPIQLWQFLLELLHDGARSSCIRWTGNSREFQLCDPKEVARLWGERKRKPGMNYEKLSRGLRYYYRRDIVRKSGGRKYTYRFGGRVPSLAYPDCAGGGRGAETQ
The following applies: protein: recombinant; tags: N-terminal GST; dsDNA, one strand shown. The method, boiled down: as §1

The target in another assay is T10, ELF3 (Homo sapiens, UniProt P78545 1-371).
T10 sequence: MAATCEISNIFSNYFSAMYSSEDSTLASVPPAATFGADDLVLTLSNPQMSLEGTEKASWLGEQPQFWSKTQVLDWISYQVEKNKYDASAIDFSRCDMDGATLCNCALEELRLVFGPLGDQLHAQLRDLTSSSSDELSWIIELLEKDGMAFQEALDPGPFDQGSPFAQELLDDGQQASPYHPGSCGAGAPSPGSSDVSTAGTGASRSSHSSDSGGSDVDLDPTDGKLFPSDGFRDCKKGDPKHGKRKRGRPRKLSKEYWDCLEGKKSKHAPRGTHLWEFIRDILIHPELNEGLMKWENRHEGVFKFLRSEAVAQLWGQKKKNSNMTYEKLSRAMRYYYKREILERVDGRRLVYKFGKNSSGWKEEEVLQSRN
To be noted: protein: recombinant; tags: N-terminal GST; dsDNA, one strand shown. The method, boiled down: as §1

ELF1, sequence (P32519 whole entry): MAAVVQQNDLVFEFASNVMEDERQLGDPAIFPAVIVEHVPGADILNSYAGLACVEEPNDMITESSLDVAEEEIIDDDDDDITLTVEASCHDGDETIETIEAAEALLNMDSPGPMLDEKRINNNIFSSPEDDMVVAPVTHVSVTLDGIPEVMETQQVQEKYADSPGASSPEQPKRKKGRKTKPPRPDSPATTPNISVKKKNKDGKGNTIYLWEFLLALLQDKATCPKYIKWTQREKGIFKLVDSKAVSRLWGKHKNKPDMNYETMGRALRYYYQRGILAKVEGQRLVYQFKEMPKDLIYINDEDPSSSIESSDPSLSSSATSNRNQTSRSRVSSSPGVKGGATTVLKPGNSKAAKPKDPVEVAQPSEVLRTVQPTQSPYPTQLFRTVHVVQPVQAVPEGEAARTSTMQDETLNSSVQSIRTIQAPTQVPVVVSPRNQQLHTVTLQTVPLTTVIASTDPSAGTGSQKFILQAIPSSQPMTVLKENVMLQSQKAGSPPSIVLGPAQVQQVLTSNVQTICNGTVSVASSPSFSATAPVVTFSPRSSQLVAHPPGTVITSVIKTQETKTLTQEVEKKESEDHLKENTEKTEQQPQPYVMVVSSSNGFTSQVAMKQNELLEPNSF
ELF4, sequence (Q99607 whole entry): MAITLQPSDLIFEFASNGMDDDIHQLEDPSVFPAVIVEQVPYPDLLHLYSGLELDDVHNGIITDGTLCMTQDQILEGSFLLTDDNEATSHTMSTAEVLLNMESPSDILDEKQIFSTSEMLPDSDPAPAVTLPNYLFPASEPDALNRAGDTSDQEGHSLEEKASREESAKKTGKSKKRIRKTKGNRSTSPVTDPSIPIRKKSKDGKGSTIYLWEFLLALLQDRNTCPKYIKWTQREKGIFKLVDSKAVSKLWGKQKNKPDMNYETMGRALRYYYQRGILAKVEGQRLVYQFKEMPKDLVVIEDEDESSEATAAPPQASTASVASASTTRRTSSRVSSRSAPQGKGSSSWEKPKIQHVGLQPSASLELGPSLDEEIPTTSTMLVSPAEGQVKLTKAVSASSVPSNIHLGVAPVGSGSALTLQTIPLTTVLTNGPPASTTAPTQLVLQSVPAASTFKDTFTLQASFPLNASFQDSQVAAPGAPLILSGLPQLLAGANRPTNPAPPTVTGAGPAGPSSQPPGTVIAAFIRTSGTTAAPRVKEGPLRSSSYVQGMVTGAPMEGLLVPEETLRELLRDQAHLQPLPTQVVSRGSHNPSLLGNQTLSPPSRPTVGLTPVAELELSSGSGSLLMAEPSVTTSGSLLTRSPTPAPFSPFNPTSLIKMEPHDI
HSF1, sequence (Q00613 whole entry): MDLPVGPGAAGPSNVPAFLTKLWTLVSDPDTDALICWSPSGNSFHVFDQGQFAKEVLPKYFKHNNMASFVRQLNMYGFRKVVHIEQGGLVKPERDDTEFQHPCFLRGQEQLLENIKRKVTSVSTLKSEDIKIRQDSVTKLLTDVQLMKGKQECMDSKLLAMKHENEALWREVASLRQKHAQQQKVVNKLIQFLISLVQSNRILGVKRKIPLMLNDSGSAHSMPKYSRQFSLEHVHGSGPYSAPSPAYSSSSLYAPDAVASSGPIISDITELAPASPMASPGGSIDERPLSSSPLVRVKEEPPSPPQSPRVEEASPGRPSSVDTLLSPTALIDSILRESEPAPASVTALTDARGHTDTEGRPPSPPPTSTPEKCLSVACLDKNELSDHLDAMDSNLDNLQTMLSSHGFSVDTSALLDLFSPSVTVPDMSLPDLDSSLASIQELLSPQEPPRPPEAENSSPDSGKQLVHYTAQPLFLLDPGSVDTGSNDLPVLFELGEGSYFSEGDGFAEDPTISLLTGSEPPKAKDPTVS
ETV1, sequence (P50549 whole entry): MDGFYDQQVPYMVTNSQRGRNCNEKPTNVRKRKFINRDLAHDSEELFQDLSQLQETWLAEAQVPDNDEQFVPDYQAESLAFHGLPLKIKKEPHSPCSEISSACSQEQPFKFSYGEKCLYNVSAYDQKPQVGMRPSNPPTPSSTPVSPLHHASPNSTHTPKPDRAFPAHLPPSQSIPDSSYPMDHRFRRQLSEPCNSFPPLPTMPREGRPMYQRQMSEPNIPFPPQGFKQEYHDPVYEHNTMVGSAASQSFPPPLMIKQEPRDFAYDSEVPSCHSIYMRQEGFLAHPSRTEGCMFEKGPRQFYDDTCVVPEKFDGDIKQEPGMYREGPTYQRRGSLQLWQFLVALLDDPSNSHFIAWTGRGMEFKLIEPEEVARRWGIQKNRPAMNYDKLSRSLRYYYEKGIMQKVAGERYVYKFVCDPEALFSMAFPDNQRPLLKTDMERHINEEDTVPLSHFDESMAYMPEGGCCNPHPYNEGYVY
ETV5, sequence (P41161 whole entry): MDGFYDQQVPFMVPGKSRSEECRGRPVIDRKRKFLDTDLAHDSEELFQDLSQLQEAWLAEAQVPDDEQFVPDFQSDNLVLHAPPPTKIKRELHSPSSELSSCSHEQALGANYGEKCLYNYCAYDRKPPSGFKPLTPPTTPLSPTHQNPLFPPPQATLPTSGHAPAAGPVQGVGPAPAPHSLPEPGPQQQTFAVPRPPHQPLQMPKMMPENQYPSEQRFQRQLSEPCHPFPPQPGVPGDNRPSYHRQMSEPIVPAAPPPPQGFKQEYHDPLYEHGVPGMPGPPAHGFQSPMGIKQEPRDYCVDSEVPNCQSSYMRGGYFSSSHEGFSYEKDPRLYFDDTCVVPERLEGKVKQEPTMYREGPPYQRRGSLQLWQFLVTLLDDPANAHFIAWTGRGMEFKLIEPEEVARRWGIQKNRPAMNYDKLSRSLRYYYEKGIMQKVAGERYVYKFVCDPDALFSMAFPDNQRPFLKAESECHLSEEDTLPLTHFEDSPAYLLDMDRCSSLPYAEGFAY
SPIB, sequence (Q01892 whole entry): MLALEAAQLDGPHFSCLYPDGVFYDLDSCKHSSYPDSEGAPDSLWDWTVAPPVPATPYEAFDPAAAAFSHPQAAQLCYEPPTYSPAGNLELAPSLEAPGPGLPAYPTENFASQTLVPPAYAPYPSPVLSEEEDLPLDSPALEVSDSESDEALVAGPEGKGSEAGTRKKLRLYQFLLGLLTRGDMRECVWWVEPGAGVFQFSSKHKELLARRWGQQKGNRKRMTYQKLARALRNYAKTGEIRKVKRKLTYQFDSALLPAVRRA
CRX, sequence (O43186 whole entry): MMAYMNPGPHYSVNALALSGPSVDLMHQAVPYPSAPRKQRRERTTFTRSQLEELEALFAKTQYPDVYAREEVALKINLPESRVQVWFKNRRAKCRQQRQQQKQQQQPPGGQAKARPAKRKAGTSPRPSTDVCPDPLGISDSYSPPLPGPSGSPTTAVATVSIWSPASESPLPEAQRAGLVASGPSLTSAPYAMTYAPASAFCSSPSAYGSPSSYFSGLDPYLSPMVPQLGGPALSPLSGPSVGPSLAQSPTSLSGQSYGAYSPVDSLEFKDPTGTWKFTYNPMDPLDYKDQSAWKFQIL

As for ATCGCA, the binding signal with FLI1 is 1.07 fold enrichment (6-mer frequency, TF over GST control); with ELK1, 1.07 fold enrichment (6-mer frequency, TF over GST control); with GABPA it was 1.1 fold enrichment (6-mer frequency, TF over GST control); with ERG it was 1.03 fold enrichment (6-mer frequency, TF over GST control); with ELF1, 1.08 fold enrichment (6-mer frequency, TF over GST control); with EHF, 1.02 fold enrichment (6-mer frequency, TF over GST control). Also, the binding signal with ELK3 was 1.06 fold enrichment (6-mer frequency, TF over GST control); with FEV, 1.01 fold enrichment (6-mer frequency, TF over GST control); in the assay with ETV5, 1 fold enrichment (6-mer frequency, TF over GST control); with HSF1 it was 1.03 fold enrichment (6-mer frequency, TF over GST control); with ELF4 it was 1.12 fold enrichment (6-mer frequency, TF over GST control); with ELK4, 1.06 fold enrichment (6-mer frequency, TF over GST control). The binding signal with CRX was 1.17 fold enrichment (6-mer frequency, TF over GST control); with ETV1 it was 1.06 fold enrichment (6-mer frequency, TF over GST control).
On to CGATCG, for which the binding signal is 1.18 fold enrichment (6-mer frequency, TF over GST control) with FLI1; 1.12 fold enrichment (6-mer frequency, TF over GST control) with ELK1; 1.14 fold enrichment (6-mer frequency, TF over GST control) with GABPA; 1.1 fold enrichment (6-mer frequency, TF over GST control) in the assay with ERG; 1.13 fold enrichment (6-mer frequency, TF over GST control) with ELF1; 1.07 fold enrichment (6-mer frequency, TF over GST control) in the assay with EHF. The binding signal with SPI1 is 1.02 fold enrichment (6-mer frequency, TF over GST control); with SPIB it was 1.03 fold enrichment (6-mer frequency, TF over GST control); with FEV it was 1.03 fold enrichment (6-mer frequency, TF over GST control); with ETV5 it was 1.03 fold enrichment (6-mer frequency, TF over GST control); with HSF1, 1.09 fold enrichment (6-mer frequency, TF over GST control); with ELF4, 1.04 fold enrichment (6-mer frequency, TF over GST control). In addition, the binding signal is 1.13 fold enrichment (6-mer frequency, TF over GST control) in the assay with ELK4; 1.12 fold enrichment (6-mer frequency, TF over GST control) with ETV2; 1.08 fold enrichment (6-mer frequency, TF over GST control) with ELF3; 1.03 fold enrichment (6-mer frequency, TF over GST control) with ETV1.
